Test [1] can be described thus: NCI Yeast Anticancer Drug Screen. Data for the rad50 strain (AID 155).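 Note: 0% = growth of vehicle-only cultures of the same strain.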 The conditions noted are these: S. cerevisiae rad50 strain growth inhibition; at 50.0 µM; active compounds read high. A digest of the protocol: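 Yeast carrying a defined DNA repair defect were exposed to test compounds, and growth was compared with vehicle-treated controls to give percent inhibition.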

Test [2] in a line: NCI Yeast Anticancer Drug Screen. Data for the mec2-1 strain (AID 157). The conditions noted are these: S. cerevisiae mec2-1 strain, at 50.0 µM, active compounds read high. A digest of the protocol:
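Yeast mec2-1 mutant treated with compound. Readout: growth inhibition vs vehicle controls.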

Test [3] is described as follows: NCI Yeast Anticancer Drug Screen. Data for the sgs1 mgt1 strain (AID 161).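 Note: 0% = growth of cultures given vehicle only.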 The conditions noted are these: S. cerevisiae sgs1 mgt1 strain, at 50.0 µM, active compounds read high. Put shortly: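 Read-out: growth inhibition vs vehicle controls. Cells: mutant yeast strain deficient in DNA damage repair.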
A short description of test [4]: NCI Yeast Anticancer Drug Screen. Data for the cln2 rad14 strain (AID 165).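 Note: 0% = growth equal to vehicle treated cultures.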 The conditions noted are these: S. cerevisiae cln2 rad14 strain, at 50.0 µM, active compounds read high. A digest of the protocol:
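cln2 rad14 yeast strain; compound exposure; growth inhibition read vs vehicle controls.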

Test [5] can be described thus: NCI Yeast Anticancer Drug Screen. Data for the bub3 strain (AID 167). The conditions noted are these: S. cerevisiae bub3 mutant strain, at 50.0 µM, active compounds read high. A digest of the protocol: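 Compounds were applied to a genetically altered yeast strain carrying a cell-cycle control defect. Growth inhibition was scored against vehicle-treated controls.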
A short description of test [6]: NCI Yeast Anticancer Drug Screen. Data for the mlh1 rad18 strain (AID 175). The following applies: S. cerevisiae mlh1 rad18 strain growth inhibition; at 50.0 µM; active compounds read high. A digest of the protocol:
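Yeast w/ defined DNA-repair lesions; compound exposure; growth vs vehicle controls → % inhibition.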

About 79,000 compounds went through this panel and 15% of them were active in at least one assay; those are over-represented in the sample as a whole. Unmarked numbers belong to inactive results. The source made the active and inactive calls. Cut-off read from the data, not from the text of the source: active = growth inhibition above about 70%; inactive = the rest.

For the compound `[NH-]c1ncnc2c1N=C[N+]2=CC=CCO`, the growth inhibition in test [1] was -1.6%; in test [2] it was -17%; in test [3], -19.7%; in test [4], -7.6%; in test [5] it was -28.4%; in test [6] it was -10.7%.
For the compound `CC1=CC2C3C(=O)NC(=O)C3C1C1C3C(=O)NC(=O)C3C21` (stereo not given), the growth inhibition was -25% in test [1]; -3.9% in test [2]; 1.2% in test [3]; -18.6% in test [4]; 2.45% in test [5]; 16.4% in test [6].
Consider `N=C(CC(=O)Nc1ccccn1)c1ccccc1`, for which the growth inhibition in test [1] is 1.25%; in test [2], -28.7%; in test [3] it was -23.3%; in test [4], -32%; in test [5], -20.9%; in test [6] it was -16.6%.
Take `COC(=O)/C=C/c1ccc(OC)c(OC)c1`: the growth inhibition in test [1] was 22.3%; in test [2] it was 0.4%; in test [3] it was 13.6%; in test [4] it was -2.2%; in test [5] it was 64.5%; in test [6] it was 50%.
`O=C(Nc1ccc(S(=O)(=O)N2CCCCC2)cc1)Oc1ccccc1C(=O)O`: the growth inhibition in test [1] is 26.4%; in test [2], -4.5%; in test [3], 3.15%; in test [4] it was 16.1%; in test [5], -1.65%; in test [6], 4.8%.
Take `Cc1nn(C(=O)c2ccc(Cl)cc2)c2c1C(c1ccc(O)cc1)SC(N)=N2` (stereo not given): the growth inhibition in test [1] was -33%; in test [2] it was -49.1%; in test [3], -43.7%; in test [4], -26.8%; in test [5], -23.9%; in test [6], -31.2%.
Regarding `C=CCC1(C)C=C(C)C(=O)C(C)=C1`, the growth inhibition was -6.05% in test [1]; -7% in test [2]; 18.6% in test [3]; 2.55% in test [4]; 16.2% in test [5]; 15.1% in test [6].
As to `c1ccc(C23CCCCC2O3)cc1` (stereo not given), the growth inhibition in test [1] is 0.75%; in test [2] it was 2.95%; in test [3] it was 6.55%; in test [4] it was 5.95%; in test [5] it was 12.4%; in test [6], 4.85%.
For the compound `O=C(Nc1ccccc1)c1cc2cc(N=Nc3ccc(Br)cc3)ccc2oc1=O`, the growth inhibition is 4.2% in test [1]; -4.7% in test [2]; -0.4% in test [3]; 16.1% in test [4]; -17.1% in test [5]; -13.1% in test [6].
`Clc1ccc(C2ON=C(c3ccccc3)N2C23CC4CC(CC(C4)C2)C3)cc1` (stereo not given): the growth inhibition in test [1] was -23.2%; in test [2] it was -27%; in test [3], -24.1%; in test [4], -0.3%; in test [5], -11.9%; in test [6] it was -0.75%.
On to `CN=Cc1ccccc1O.CN=Cc1ccccc1O.[Cu+2]`, for which the growth inhibition in test [1] was 6.55%; in test [2] it was -8.6%; in test [3], -10.9%; in test [4], -73.8%; in test [5], -2.5%; in test [6], 3.05%.
On to `O=C1CCCCCCCC(=O)Nc2ccc3nc4ccccc4c(c3c2)SCCCCCCCCCSc2c3ccccc3nc3ccc(cc23)N1`, for which the growth inhibition was 27.7% in test [1]; -13.2% in test [2]; -6.75% in test [3]; -13.2% in test [4]; -6.5% in test [5]; 4.2% in test [6].
`O=[N+]([O-])c1ccc(OCCCCCBr)c(Cl)c1`: the growth inhibition in test [1] was -1.95%; in test [2], 47.1%; in test [3] it was 70.3% (active); in test [4] it was -26.7%; in test [5], 66.2%; in test [6], 54.7%.
On to `C[N+]1(C)CCC[N+](C)(C)CC1`, for which the growth inhibition was -15.9% in test [1]; -7.75% in test [2]; 3.9% in test [3]; 16.2% in test [4]; 20.9% in test [5]; 6.4% in test [6].
With `O=S(CCO)c1ccc(Cl)cc1` (stereo not given), the growth inhibition in test [1] was -26.1%; in test [2] it was -20.1%; in test [3], -21.2%; in test [4], -55.5%; in test [5], 2.75%; in test [6], -23.9%.
Take `CCN(CC)CCCC(C)NCc1ccnc2cc(Cl)ccc12` (stereo not given): the growth inhibition in test [1] was -3.35%; in test [2] it was -8.05%; in test [3], 5.95%; in test [4] it was -21.4%; in test [5] it was 1.65%; in test [6], 25.4%.
Turning to `CC(C)NCc1ccccc1Sc1ccccc1CNC(C)C`, the growth inhibition in test [1] is 22.1%; in test [2], 5.45%; in test [3], 12.1%; in test [4] it was 12.8%; in test [5], 11.4%; in test [6] it was 16.2%.
For `O=[S@@]1Nc2cc3ccccc3cc2S1`, the growth inhibition in test [1] was 23.2%; in test [2], -3.35%; in test [3], 17.6%; in test [4], 17.1%; in test [5], -14.9%; in test [6], 39.2%.
For the compound `CC1=C(CCC#N)C(=O)C(CCC#N)C(C)(C)C1` (stereo not given), the growth inhibition was 0.15% in test [1]; -8.65% in test [2]; -16.6% in test [3]; -29.6% in test [4]; -2.75% in test [5]; -7.9% in test [6].
For the compound `COC(=O)c1ccccc1N=NNc1ccc2c(=O)c3ccccc3[nH]c2c1`, the growth inhibition in test [1] is 23.8%; in test [2] it was 1.7%; in test [3], 22.1%; in test [4], 34.5%; in test [5], 11.6%; in test [6] it was 66%.
As for `Brc1cc(Br)c(-c2c(Br)cc(Br)cc2Br)c(Br)c1`, the growth inhibition in test [1] was -20.8%; in test [2], -30.2%; in test [3], -16.1%; in test [4] it was 4.2%; in test [5], -7.5%; in test [6] it was -15.7%.
For `CSc1nc(NC2OC(COC(C)=O)C(OC(C)=O)C(OC(C)=O)C2OC(C)=O)c(-c2csc(N)n2)c(=O)n1C` (stereo not given), the growth inhibition is -6.8% in test [1]; -38% in test [2]; -22.4% in test [3]; 10.2% in test [4]; -8.15% in test [5]; 13.3% in test [6].
`CC(C)(C)C(=O)N1C(C(=O)O)Cc2ccccc2[C@@H]1Cc1ccccc1` (stereo not given in full): the growth inhibition in test [1] is -6.9%; in test [2] it was -7.25%; in test [3], -16.1%; in test [4], 22.5%; in test [5], -11.1%; in test [6] it was -29.5%.
In the case of `c1ccc(CC2=NCCc3ccccc32)cc1`, the growth inhibition in test [1] was -16.4%; in test [2], -28.3%; in test [3], -3.3%; in test [4] it was 1.15%; in test [5], -2.6%; in test [6], -8.7%.
For `COc1ccc(/C(=N\N=C(N)N)C(c2ccc(OC)cc2)C2OC(=O)c3ccccc32)cc1` (stereo not given), the growth inhibition in test [1] is -12.2%; in test [2], -4.85%; in test [3], -4.65%; in test [4] it was -64.8%; in test [5], 16%; in test [6], -18.7%.
As to `Cc1c(/C=N/O)nc2ccccc2c1C(=O)O`, the growth inhibition in test [1] is -15.1%; in test [2] it was -9.25%; in test [3] it was -6.5%; in test [4], -24.1%; in test [5], -3.85%; in test [6] it was -28.9%.
`CC(=O)OC(C(=O)O)C(OC(C)=O)C(OC(C)=O)C(=O)O` (stereo not given): the growth inhibition is 21.5% in test [1]; 19.2% in test [2]; 13.8% in test [3]; -5.85% in test [4]; 5.7% in test [5]; 8.4% in test [6].
Turning to `CN(CCNC(=O)NC1CCCCC1)c1ccccc1`, the growth inhibition was 3.45% in test [1]; 0.75% in test [2]; 15.9% in test [3]; 2.85% in test [4]; 8.45% in test [5]; 35.4% in test [6].
In the case of `CCCCCC/C(C)=N/O`, the growth inhibition in test [1] was -1.8%; in test [2] it was 3.75%; in test [3], 0.8%; in test [4], 4.85%; in test [5], 10.7%; in test [6], -6.2%.
As to `COc1cc(C(c2ccc(N(Cc3ccccc3)Cc3ccccc3)cc2NC(C)=O)c2ccc(N(Cc3ccccc3)Cc3ccccc3)cc2NC(C)=O)ccc1O`, the growth inhibition in test [1] was 2.75%; in test [2] it was 2.05%; in test [3], -11.4%; in test [4], -8.2%; in test [5] it was -5.1%; in test [6], 38.2%.
Turning to `CCCCNC(=O)Nc1nc2ccccc2s1`, the growth inhibition was 25.3% in test [1]; 2.15% in test [2]; 11.5% in test [3]; 38% in test [4]; -3% in test [5]; -1.7% in test [6].
Take `Cn1cnnc1Sc1c([N+](=O)[O-])nc(-c2ccc([N+](=O)[O-])cc2)n1C`: the growth inhibition in test [1] is -3.5%; in test [2], 3.15%; in test [3], 10.1%; in test [4] it was 35.1%; in test [5] it was 11.6%; in test [6], 8.95%.
Turning to `COC1OCC2OC3(CCCCC3)OC2C1SCc1ccccc1` (stereo not given), the growth inhibition was 8.05% in test [1]; -9.85% in test [2]; 10.8% in test [3]; -7.4% in test [4]; -10.4% in test [5]; -5.25% in test [6].
With `COC(=S)SSC(=S)NCCN(CCNC(=S)SSC(=S)OC)C(=S)SSC(=S)OC`, the growth inhibition in test [1] is 2.05%; in test [2], 6.2%; in test [3], -2.65%; in test [4], -2.7%; in test [5] it was 7.8%; in test [6], 26.6%.
As to `Cn1c(=O)c2sc3cc4c(cc3c2c2ccccc21)sc1c(=O)n(C)c2ccccc2c14`, the growth inhibition in test [1] is 23.2%; in test [2], -8.1%; in test [3], 22.9%; in test [4], 3.85%; in test [5], 23.2%; in test [6], 24.9%.
Regarding `[N-]=[N+]=Nc1ncnc2c1sc(=S)n2-c1ccccc1`, the growth inhibition was -6.65% in test [1]; 21.1% in test [2]; -24.1% in test [3]; 3.6% in test [4]; 15.8% in test [5]; -2.4% in test [6].
As to `COc1ccc2ccc3cccnc3c2n1`, the growth inhibition is 45.2% in test [1]; 22.1% in test [2]; 40.9% in test [3]; -2.35% in test [4]; 26.2% in test [5]; 2% in test [6].
Turning to `CC1(C)CCC2(C)CCC3(C)C(=CCC4C5(C)CCC(O)C(C)(C)C5CCC43C)C2C1` (stereo not given), the growth inhibition in test [1] was 0.85%; in test [2] it was 6.3%; in test [3] it was -10.2%; in test [4], 16.2%; in test [5], 4.25%; in test [6], 0.5%.
In the case of `O=C(O)/C(=C\c1ccccc1[N+](=O)[O-])c1ccc(C(F)(F)F)cc1`, the growth inhibition in test [1] is 4%; in test [2] it was -15.9%; in test [3] it was 1.95%; in test [4], 7.1%; in test [5], 10.7%; in test [6], -18.9%.
As to `O=c1[nH]c(-c2ccccc2)nc2cc([N+](=O)[O-])c(/C(Cl)=C/c3ccccc3)cc12`, the growth inhibition in test [1] was 28.8%; in test [2] it was 14.4%; in test [3], 13.8%; in test [4] it was 12.1%; in test [5], -1%; in test [6] it was 33.8%.

The values are drawn from PubChem BioAssay (NCI).
